Rows were chosen to be rich in hits. Some 2.5% of all compounds tested hit in one or more screens of this group.
PG9 binder: binders of HIV-1 gp120 antibody PG9, primary screen, biochemical, TR-FRET; HIV-1 gp120 / PG9 antibody interaction; TR-FRET gp120-PG9 antibody binding; inhibition, % at 6.7 µM; hit rate 0.43% among 360,000; AID 624416, 2012; in the data active means inhibition above about 8.5%
Exocytosis inh: LAMP-1 surface exposure blockers, TALL-104 cells – cell-based, flow cytometry, MLPCN library, primary screen | TALL-104 LAMP-1 surface exposure; cells stimulated with thapsigargin and PMA | inhibition, % at 10 µM | hit rate 0.66% among 360,000 | AID 651702, 2012;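 active means inhibition above about 55%, limit read from the data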
rCAG RNA binder: binders of r(CAG) RNA repeats, primary screen, biochemical, fluorescence; r(CAG) RNA repeat, TO-PRO-1 dye displacement fluorescence; inhibition, % at 3 µM; hit rate 1.3% among 370,000;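 active means inhibition above the plate cutoff, the mean of all test compounds on that plate plus 3 SD, cut at about 35% in these data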;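 further: 0% = DMSO alone and 100% = 100 µM mitoxantrone as full dye displacement; higher means more dye released from RNA so lower well fluorescence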
ABCB6 inh 2: ABCB6 transporter inhibitors, primary screen, K562-ABCB6 cells, flow cytometry, MLPCN library; ATP-binding cassette sub-family B member 6 (Homo sapiens), Q9NP58; K562-ABCB6 porphyrin accumulation, 1 h; hits give low values; fluorescence ratio to DMSO, % at 10 µM; hit rate 0.19% among 360,000; AID 602162, 2011;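 active means fluorescence ratio to DMSO below 75%, the collection mean minus 3 SD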;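 further: signal is porphyrin accumulated inside mitochondria; 100% equals median channel fluorescence of DMSO control wells; lower ratio means ABCB6 inhibition with less porphyrin fluorescence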
Target sequence (Q9NP58 whole entry, looked up): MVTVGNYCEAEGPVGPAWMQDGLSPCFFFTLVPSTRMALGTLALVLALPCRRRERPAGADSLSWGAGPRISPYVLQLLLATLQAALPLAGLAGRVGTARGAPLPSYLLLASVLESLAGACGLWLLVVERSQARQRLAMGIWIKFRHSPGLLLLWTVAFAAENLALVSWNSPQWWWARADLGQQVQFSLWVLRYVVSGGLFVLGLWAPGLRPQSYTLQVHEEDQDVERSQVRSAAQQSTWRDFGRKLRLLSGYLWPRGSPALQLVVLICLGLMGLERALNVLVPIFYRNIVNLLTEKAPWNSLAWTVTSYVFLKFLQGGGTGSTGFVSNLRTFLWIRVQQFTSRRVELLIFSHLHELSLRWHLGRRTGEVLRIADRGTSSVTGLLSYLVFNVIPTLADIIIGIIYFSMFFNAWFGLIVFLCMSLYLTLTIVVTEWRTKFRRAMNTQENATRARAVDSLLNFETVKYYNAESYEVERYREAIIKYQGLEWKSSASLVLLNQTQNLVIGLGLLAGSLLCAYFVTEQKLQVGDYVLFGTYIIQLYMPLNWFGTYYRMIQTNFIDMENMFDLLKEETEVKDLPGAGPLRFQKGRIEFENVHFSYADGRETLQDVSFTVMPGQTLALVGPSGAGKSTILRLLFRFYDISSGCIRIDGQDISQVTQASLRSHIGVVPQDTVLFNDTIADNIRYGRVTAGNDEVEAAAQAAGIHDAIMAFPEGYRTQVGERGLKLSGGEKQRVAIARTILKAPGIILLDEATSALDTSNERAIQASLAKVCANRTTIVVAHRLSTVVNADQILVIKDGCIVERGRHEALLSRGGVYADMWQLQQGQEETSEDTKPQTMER
ABCB6 inh CP1: ABCB6 transporter inhibitors, confirmation, K562-ABCB6 cells, flow cytometry, cherry pick 1. shares compounds with ABCB6 inh 2. K562-ABCB6 porphyrin accumulation, 1 h; hits give low values. ratio response (% of DMSO), % at 10 µM. 700 tested, under 10 active. AID 602430, 2012;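 active means repeat-averaged ratio response below 75% of DMSO, the collection mean minus 3 SD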;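 further: median porphyrin fluorescence at 575 nm with 488 nm excitation from mitochondria; lower ratio means less porphyrin signal so ABCB6 inhibition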
An asterisk follows results filed as active.

CCN(CC)S(=O)(=O)c1cc(C(=O)O)ccc1Cl was read as PG9 binder 0, Exocytosis inh 0, rCAG RNA binder 3 and ABCB6 inh 2 100.
`Cc1cccc(CS(=O)(=O)c2ncc(Cl)c(C(=O)Nc3c(C)cccc3C)n2)c1` gave PG9 binder 2, Exocytosis inh 55, rCAG RNA binder 0, ABCB6 inh 2 100 and ABCB6 inh CP1 94.
`COc1ccc(OC)c(NC(=O)C2(C)CCN2Cc2cccc(OC)c2OC)c1` (configuration not stated) gave PG9 binder 1, Exocytosis inh 8, rCAG RNA binder -1, ABCB6 inh 2 71* and ABCB6 inh CP1 104.
Screening Cc1ccc(NC(=O)COC(=O)CCCC2=NS(=O)(=O)c3ccccc3N2)cc1C returned PG9 binder 0, Exocytosis inh -4, rCAG RNA binder 8, ABCB6 inh 2 10* and ABCB6 inh CP1 99.
For O=C(CCn1c(=O)oc2ccc(Cl)cc21)N1CCN(c2ccccc2)CC1 the results were PG9 binder -2, Exocytosis inh 0, rCAG RNA binder -5 and ABCB6 inh 2 101.
Screening CCC(C)Nc1nc(C)nc2c1nnn2Cc1ccccc1 (configuration not stated) returned rCAG RNA binder -1.
For Cc1ccc([N+](=O)[O-])cc1S(=O)(=O)Nc1cccc(-c2ccc(N3CCOCC3)nn2)c1 the results were PG9 binder -1, Exocytosis inh -2, rCAG RNA binder 3 and ABCB6 inh 2 90.
Screening O=C(CCNS(=O)(=O)c1ccc(Br)cc1)NCc1ccc2c(c1)OCO2 returned PG9 binder -5, Exocytosis inh 0, rCAG RNA binder -1, ABCB6 inh 2 62* and ABCB6 inh CP1 98.
`CCOc1ccc(-n2c(SCC(=O)c3ccc4ccccc4c3)nnc2-c2ccc(OC)cc2)cc1` gave rCAG RNA binder 11.
O=C(O)c1ccc([N+](=O)[O-])cc1 was read as PG9 binder -3, Exocytosis inh -2, rCAG RNA binder 1 and ABCB6 inh 2 102.
`COc1ccc(CCNC(=O)C2CCCN(C(=O)c3ccc(Cl)cc3)C2)cc1` (configuration not stated) gave PG9 binder 0, Exocytosis inh -2, rCAG RNA binder -1, ABCB6 inh 2 73* and ABCB6 inh CP1 102.
`CC(=O)c1cccc(NC(=O)Cn2cnc(S(=O)(=O)N3CCC(C)CC3)c2)c1` gave Exocytosis inh -6 and ABCB6 inh 2 100.
CCOC(=O)C1CCCN(C(=O)c2cn(C)c3ccc(S(=O)(=O)N4CCCC4)cc3c2=O)C1 (configuration not stated) was read as PG9 binder 0, Exocytosis inh 0, rCAG RNA binder -6, ABCB6 inh 2 57* and ABCB6 inh CP1 102.
CCOC(=O)C1CCN(S(=O)(=O)c2ccc(Cl)s2)CC1 was read as PG9 binder 1, Exocytosis inh 5, rCAG RNA binder -4, ABCB6 inh 2 68* and ABCB6 inh CP1 99.
CCOC(=O)N1CCN(S(=O)(=O)c2ccc(C(=O)Nc3sc4c(c3C(N)=O)CCN(CC)C4)cc2)CC1 was read as PG9 binder -1, Exocytosis inh 2, rCAG RNA binder 10, ABCB6 inh 2 73* and ABCB6 inh CP1 102.
For COc1cc([N+](=O)[O-])ccc1NC(=O)CCCOc1ccccc1 the results were PG9 binder 0, Exocytosis inh -1, rCAG RNA binder 0 and ABCB6 inh 2 90.
`CCn1c(SCC(=O)Nc2nc3ccc(OC)cc3s2)nc2c1c(=O)n(C)c(=O)n2C` gave PG9 binder 2, Exocytosis inh 0, rCAG RNA binder 6, ABCB6 inh 2 72* and ABCB6 inh CP1 100.
Screening Cn1c(=O)c2c(nc(NCCOc3ccc(C(C)(C)C)cc3)n2C)n(C)c1=O returned PG9 binder 0, Exocytosis inh 2, rCAG RNA binder -1, ABCB6 inh 2 74* and ABCB6 inh CP1 102.
`CCC(C)c1c(O)nc(SCC(=O)N2CCCCC2)[nH]c1=O` (configuration not stated) gave PG9 binder -1, Exocytosis inh -1, rCAG RNA binder -3, ABCB6 inh 2 52* and ABCB6 inh CP1 99.
`Cc1cc(C)cc(CC(=O)N2CCC2(C)C(=O)NS(=O)(=O)c2ccc(C#N)cc2)c1` (configuration not stated) gave PG9 binder -1, Exocytosis inh 6, rCAG RNA binder 5, ABCB6 inh 2 93 and ABCB6 inh CP1 103.
Cc1ccc(N2C(=O)C(CN3CCCC3)C2c2ccccc2)cc1 (configuration not stated) was read as PG9 binder -1, Exocytosis inh -3, rCAG RNA binder -4, ABCB6 inh 2 73* and ABCB6 inh CP1 102.
For CCOc1ccc(-n2c(SCC(=O)Nc3ccc4cn[nH]c4c3)nnc2-c2ccncc2)cc1 the results were rCAG RNA binder 3.
For O=c1[nH]cnc2c1sc(=S)n2-c1ccccc1 the results were PG9 binder 2, Exocytosis inh 3, rCAG RNA binder 0, ABCB6 inh 2 65* and ABCB6 inh CP1 100.
`CCOc1ccc(CCNC(=O)c2ccc3c(=O)[nH]c4c(C(=O)NC(C)C)sc(=S)n4c3c2)cc1` gave PG9 binder -2, Exocytosis inh 5, rCAG RNA binder 14 and ABCB6 inh 2 101.
For CC(=O)Nc1c(C)ccc(CNC(=O)COc2cc(C)ccc2C)c1C the results were PG9 binder 1, Exocytosis inh -3, rCAG RNA binder -4, ABCB6 inh 2 72* and ABCB6 inh CP1 101.
O=C(C1CCN(S(=O)(=O)c2c(Cl)cccc2Cl)CC1)N1CCCCCCC1 was read as PG9 binder -1, Exocytosis inh -6, rCAG RNA binder 0, ABCB6 inh 2 72* and ABCB6 inh CP1 99.
Screening CC(=O)N[C@@H](Cc1c[nH]c2ccccc12)C(=O)OCC(=O)Nc1ccc2c(c1)OCO2 returned PG9 binder 0, Exocytosis inh -2, rCAG RNA binder 3 and ABCB6 inh 2 102.
CC1(C(=O)Nc2cccnc2)Cc2c(-c3cccc(C(F)(F)F)c3)ccnc2O1 (configuration not stated) was read as PG9 binder 1, Exocytosis inh 1, rCAG RNA binder 1, ABCB6 inh 2 94 and ABCB6 inh CP1 97.
For CCn1nc(C)cc1C(=O)N1CCCC(N2CCN(c3cccc(Cl)c3)CC2)C1 (configuration not stated) the results were PG9 binder -1, Exocytosis inh -2, rCAG RNA binder -10 and ABCB6 inh 2 92.
`CC1(C(=O)Nc2ccc3c(c2)OCCO3)CCN1C(=O)c1ccco1` (configuration not stated) gave PG9 binder 0, Exocytosis inh -2, rCAG RNA binder 1 and ABCB6 inh 2 97.
